Results as given in PubChem BioAssay AID1851 (National Center for Advancing Translational Sciences (NCATS), 2009).
In all, about 16,000 compounds went through this assay and about 5,700 (36%) were called active. Another 24% or so got no clear call; they are omitted. This is one part of the list. Unmarked numbers belong to inactive results. The call rests on the fitted dose curve; in most records, active means well fitted curve in the direction sought with a large enough effect; inconclusive means small, poorly fitted or top-dose-only effect, or effect the other way; inactive means no such curve, though single readings can be large or run the other way.

molecular target: Cytochrome P450 1A2 (Homo sapiens) (UniProt P05177); experiment: Cytochrome panel assay with activity outcomes; details: recombinant CYP, pro-luciferin dealkylation, luminescence, p450-cyp1a2; series mostly up to 57.1 µM
Sequence (P05177 whole entry, looked up): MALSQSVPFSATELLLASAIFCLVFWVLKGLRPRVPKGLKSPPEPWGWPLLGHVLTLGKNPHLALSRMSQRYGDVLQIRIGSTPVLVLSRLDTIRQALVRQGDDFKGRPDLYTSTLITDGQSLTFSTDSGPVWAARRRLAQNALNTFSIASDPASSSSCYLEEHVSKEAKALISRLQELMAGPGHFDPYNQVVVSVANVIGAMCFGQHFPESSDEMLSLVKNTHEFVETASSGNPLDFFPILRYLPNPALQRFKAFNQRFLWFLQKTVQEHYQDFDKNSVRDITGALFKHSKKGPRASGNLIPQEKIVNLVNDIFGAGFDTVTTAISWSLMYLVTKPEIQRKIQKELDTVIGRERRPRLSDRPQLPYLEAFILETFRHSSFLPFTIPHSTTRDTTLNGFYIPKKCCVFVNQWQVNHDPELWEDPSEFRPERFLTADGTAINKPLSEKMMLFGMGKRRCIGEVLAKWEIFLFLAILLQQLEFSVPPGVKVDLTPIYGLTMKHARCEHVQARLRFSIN
On the % scale 0 is the no-effect control and ±100 the full control effect.

Compound | AC50 | activity, negative = inhibition
CS(=O)(=O)Nc1cccc(-c2ccc3ncnc(Nc4ccccc4)c3c2)c1 | 1 µM (active) | 
Cc1ccc(-c2nc3c(=O)n(C)c4ccccc4c3o2)cc1 | 0.398 µM (active) | 
COc1ccc(Oc2ncc3nc(-c4cccs4)c(=O)n(C)c3n2)cc1 | 3.16 µM (active) | 
COc1ccccc1-c1cc(Nc2ccc(F)cc2)ncn1 | 2 µM (active) | 
CC1(CCC#N)N=C(SCCC#N)N(c2ccccc2)C1=O (centres undefined) | inactive | 
Cc1cc(NC(=O)c2ccco2)ccc1-n1cnnn1 | 14.1 µM (active) | 
COc1ncc2ncc(=O)n(C)c2n1 | 12.6 µM (active) | 
C[C@@]12CC3CC(N)(C1)C[C@@](C)(C3)C2 | inactive | 
COc1ccccc1CNC(=O)C1CC(=O)N(C2CCCC2)C1 (centres undefined) | inactive | 
O=C(C1CCN(S(=O)(=O)N2CCOCC2)CC1)N1CCN(Cc2ccccc2)CC1 | inactive | 
O=C(Nc1ccc(S(=O)(=O)N2CCOCC2)cc1)c1ccc(CN2CCc3ccccc3C2)cc1 | inactive | 
CC(=O)Nc1nnc(S(N)(=O)=O)s1 |  | -2.87% [at 25.6 µM]
C=C(CC)C(=O)c1ccc(OCC(=O)O)c(Cl)c1Cl | inactive | 
COc1cc(/C=C/C(=O)O)cc(S(=O)(=O)NCCCO)c1OC | inactive | 
CCOC(=O)C1CCCN(c2ncnc3c2cnn3-c2ccc(Cl)cc2)C1 (centres undefined) | 8.91 µM (active) | 
CCOC(=O)N1CCC(NC(=O)C2CCN(S(=O)(=O)N3CCCC3)CC2)CC1 | inactive | 
CS(=O)(=O)N1CCC2(CC1)CN(C(=O)Nc1ccccc1)C2 | inactive | 
CN1CCN(NC(=O)c2cccc(F)c2)CC1 | inactive | 
C=C[C@@]1(C)CC(=O)[C@@]2(O)[C@@]3(C)[C@@H](O)CCC(C)(C)[C@@H]3[C@H](OC(=O)CCN(C)C)[C@H](OC(C)=O)[C@@]2(C)O1 | inactive | 
CCCNC(=O)Cn1cnc2sc(C(=O)Nc3ccc4c(c3)OCO4)c(C)c2c1=O | inactive | 
CCC/C=C(\CCC)C(NC(=O)C(C)(C)C)c1ccc(C(=O)OC)cc1 (centres undefined) | inactive | 
CC(=O)N1CCC2(CCCN(C(=O)Nc3cccc(F)c3)C2)CC1 | inactive | 
CNC(=O)NC(=S)NC(=O)c1ccc(OC)cc1 | 10 µM (active) | 
O=C1C=C(c2cccs2)CC(c2cccs2)C1n1cnc([N+](=O)[O-])c1 (centres undefined) | 3.16 µM (active) | 

Compound | AC50 | activity, negative = inhibition
CCOC(=O)C1CCN(C(=O)C2CCN(S(=O)(=O)N3CCCC3)CC2)CC1 | inactive | 
COc1ccc(CN(CCC#N)C(=S)NC(=O)c2ccccc2)cc1 | 5.01 µM (active) | 
COC(=O)C/C=C\[C@@H](C)[C@@H](/C=N\O[C@@H](C)c1cc(-c2c(C)cc(C)cc2C)no1)NS(=O)(=O)c1ccc(C)cc1 |  | 4.06% [at 11.4 µM]
COC(=O)N1CCC2(CC1)CCN(C(c1ccccc1)c1ccccc1)CC2 | inactive | 
CC[C@]1(O)C[C@@H]2CN(CCc3c([nH]c4ccccc34)[C@](C(=O)OC)(c3cc4c(cc3OC)N(C)[C@H]3[C@](O)(C(=O)OC)[C@@H](C(=O)OC)[C@@]5(CC)C=CCN6CC[C@@]43[C@@H]65)C2)C1 | inactive | 
CNc1ncnc2c1ncn2[C@@H]1O[C@H](CO)[C@@H](O)[C@@H]1O | inactive | 
N=c1sc2ccccc2n1CCS (tested in a mixture with another compound) | 1 µM (active) | 
O=C(O)C1C2CCC(C2)C1C(=O)NCc1ccco1 (centres undefined) | inactive | 
O=C(Nc1ccnc(-c2cccnc2)n1)c1ccccc1Cl | 0.398 µM (active) | 
COc1ccc(CCN2C(=NC(=O)CCC(=O)O)SC3CS(=O)(=O)CC32)cc1 (centres undefined) | inactive | 
c1ccc([P+](CC[P+](c2ccccc2)(c2ccccc2)c2ccccc2)(c2ccccc2)c2ccccc2)cc1 |  | -7.8% [at 11.4 µM]
Cc1ccc(C)c(S(=O)(=O)NCc2ccc(C(=O)N3CCC(Cc4ccccc4)CC3)cc2)c1 | inactive | 
COc1ccc(N2CCN(C(=S)Nc3cccc(C)c3)CC2)cc1 | inactive | 
CCNc1ncc2nc(CCc3ccccc3)c(=O)n(-c3ccccc3)c2n1 | 1.26 µM (active) | 
Cn1c(=O)c2c(ncn2C[C@@H](O)CO)n(C)c1=O | inactive | 
Cc1ccccc1/C=C\C1=NCCN1 | 6.31 µM (active) | 
O=C(COc1ccc(Cl)cc1)NCCC1=CCCCC1 | 11.2 µM (active) | 
O=c1oc2cc(Oc3c([N+](=O)[O-])cc(C(F)(F)F)cc3[N+](=O)[O-])ccc2c2c1CCCC2 | 3.16 µM (active) | 
COc1ccc(C(=O)c2ccccc2)c(O)c1 | 1.58 µM (active) | 
O=C1C(O)=C(O)C(=O)C(O)=C1O | inactive | 
C=CCC(C(=O)OC)(C(=O)OC)c1ccc([N+](=O)[O-])cn1 | inactive | 
COc1ccc2[nH]cc(CCNc3ccnc(-c4ccc(N(C)C)cc4)n3)c2c1 | 0.631 µM (active) | 
CCOc1ccc(NC(=O)N2CCC(c3ccc(C)cc3)C2)cc1 (centres undefined) | inactive | 
COc1ccc(-c2cc(C(F)(F)F)nc(N3CCN(C)CC3)n2)cc1OC | 2.82 µM (active) | 

Compound | AC50 | activity, negative = inhibition
COC(=O)CSc1ccc(C#N)c(SCC(=O)OC)c1 | 25.1 µM (active) | 
CC(C)(C)CC(C)(C)c1cc(O)c(O)c(CN2CCCCC2)c1 |  | -0.989% [at 11.4 µM]
Clc1ccc2oc(-c3cccnc3)nc2c1 | 1.41 µM (active) | 
CC(=O)OC[C@@H]1O[C@H](CCO/N=C(\C)CCN2CCCc3nc(C)c(C)cc32)C=C[C@@H]1OC(C)=O |  | -5.74% [at 11.4 µM]
Cc1c(C)n(C)c2ccc(C(=O)Nc3cccc4ccccc34)cc12 | 2 µM (active) | 
CCCC1(C)Nc2ccccc2-c2nc3ccccc3n21 (centres undefined) | 8.91 µM (active) | 
COc1ccccc1-c1cc(-n2ccnc2)ncn1 | 0.316 µM (active) | 
Cc1ccc(NC(=O)CN2C(=O)S/C(=C\c3cccn3C)C2=O)cc1 | inactive | 
COc1ccccc1CNc1ncncc1-c1ccccc1Cl | 10 µM (active) | 
CCCC[C@@H]1C[C@H]1C(NC(=O)c1ccccc1)c1ccc(Cl)cc1 (some centres undefined) | 1 µM (active) | 
Cc1cccc(CNc2cc(-c3ccc(N(C)C)cc3)ncn2)c1 | 1 µM (active) | 
O=C(Nc1ccc(Br)cc1)c1ccc(CSC2=NCCS2)cc1 | inactive | 
CCn1c(=N)c(S(=O)(=O)c2ccc(F)cc2)cc2c(=O)n3ccccc3nc21 | 1.58 µM (active) | 
OC[C@@H](O)CN1CCN(c2ccccc2)CC1 | inactive | 
O=S(=O)(Nc1ccc(Cc2ccncc2)cc1)c1cccs1 | 0.126 µM (active) | 
Cc1ccc(C(=O)c2cn(-c3ccc(F)c(Cl)c3)nn2)cc1 | inactive | 
Nc1ccccc1CCCC(=O)O |  | 4.62% [at 11.4 µM]
CCOc1cc(C2NN=C(c3ccccc3)S2)ccc1OCc1ccccc1Cl (centres undefined) | 3.16 µM (active) | 
CC(C)Cn1c(C(C)C)nc([N+](=O)[O-])c1S(=O)(=O)c1ccc(F)cc1 | inactive | 
Cc1nn(C(=O)c2cccnc2)c(C)c1Sc1ccc(Br)cc1 | 7.08 µM (active) | 
CCN(CC)S(=O)(=O)c1cc(C(=O)OC)ccc1Cl | 22.4 µM (active) | 
O=C(c1ccncc1)N1CCC2(CCCN(Cc3ccncc3)C2)CC1 | 6.31 µM (active) | 
C#CCSc1nncn1C(=O)/C=C/c1ccccc1 | 15.8 µM (active) | 
Cc1ccc(NC(=O)CCN2C(=O)c3ccncc3C2=O)cc1 | inactive | 

Compound | AC50 | activity, negative = inhibition
CN=C1S/C(=C\c2ccc(Sc3ccc(Cl)cc3)o2)C(=O)N1C | 3.55 µM (active) | 
COc1cccc(C2C3=C(CC(C)(C)CC3=O)OC(N)=C2[N+](=O)[O-])c1 (centres undefined) | inactive | 
COc1cccc(-c2ccc3ncnc(N4CCOCC4)c3c2)c1 | 1 µM (active) | 
Cc1cnc(CNc2ncncc2-c2ccc(N(C)C)cc2)cn1 | 3.16 µM (active) | 
O=P(O)(O)CCP(=O)(c1ccccc1)c1ccccc1 | inactive | 
NC(=O)c1ccc(N2CCCCC2)c(N2C(=O)C3CC=CCC3C2=O)c1 (centres undefined) | inactive | 
CCOc1ccc(-c2cc(CCCC(=O)NCCc3ccc(OC)c(OC)c3OC)no2)cc1 | 0.0631 µM (active) | 
c1ccc(CSc2nnc3c4ccccc4c4ccccc4c3n2)cc1 | 0.2 µM (active) | 
CCN(CC)S(=O)(=O)c1ccc(OC)c(NC(=O)CSc2ccccc2)c1 | 15.8 µM (active) | 
NCCSS(=O)(=O)CCN |  | -17.1% [at 2.29 µM]
CN(C)CCO[C@](C)(c1ccccc1)c1ccccn1 | inactive | 
C#CCCCO/N=C1/C[C@@H](O)[C@@H](O)[C@@H]2[C@H]3C(=O)N(c4ccc(F)cc4F)C(=O)[C@@H]3CC[C@H]12 |  | -9.85% [at 11.4 µM]
C/C(=N\Nc1nc(N)cc(Cl)n1)c1cccc([N+](=O)[O-])c1 | 11.2 µM (active) | 
CCOC(=O)N1CCN(C(=O)c2ccc(OC)c(OC)c2)CC1 | inactive | 
Cc1nc(Sc2ccccc2)c(C#N)cc1-c1ccccc1 | 1.26 µM (active) | 
CCC(C(=O)c1ccccc1)N(C(=O)c1ccccc1Cl)N1C(=O)C2C3C=CC(C3)C2C1=O (centres undefined) | inactive | 
CCn1ccnc1C[C@@H]1COc2ccccc2O1 | 15.8 µM (active) | 
COc1ccc(-n2ncc3c(NCC4CCCO4)ncnc32)cc1 (centres undefined) | 14.1 µM (active) | 
COc1cccc(C2=NOC(C(=O)Nc3cccnc3)C2)c1 (centres undefined) | 10 µM (active) | 
CC(=O)N1CCC2(CCCN(Cc3nccs3)C2)CC1 | inactive | 
CC(=O)OC[C@H]1O[C@@H](O/N=C(\C)CCN2CCCCc3nc(C)c(C)cc32)[C@H](OC(C)=O)[C@@H](OC(C)=O)[C@H]1OC(C)=O |  | -3.61% [at 11.4 µM]
Cc1ccc(C2C3=C(CCCC3=O)Nc3nc(SCC(=O)NCc4ccco4)[nH]c(=O)c32)cc1 (centres undefined) | inactive | 
